Records with an inconclusive call do not appear. Entries that show only a call come without a potency. The source made the active and inactive calls. The call rests on the fitted dose curve.
Molecular target: Muscarinic acetylcholine receptor M1 (Homo sapiens) (UniProt P11229)
Experiment: Cholinergic receptor muscarinic 1 (CHRM1) small molecule antagonists, cell-based qHTS assay (AID 1963588); further: nearly all actives have a fitted effect of over 40% in size
Details: CHRM1-CHO antagonist mode, calcium flux fluorescence; series mostly up to 61.5 µM
Method in brief: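 Compounds were tested at 15 concentrations in three independent runs. Dye-loaded CHRM1-CHO cells were exposed 5 min at room temperature before stimulation by acetylcholine added at 50nM. Intracellular calcium was read kinetically on FDSS for 3 min.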

Sequence of Muscarinic acetylcholine receptor M1 (Homo sapiens) (P11229 whole entry, looked up): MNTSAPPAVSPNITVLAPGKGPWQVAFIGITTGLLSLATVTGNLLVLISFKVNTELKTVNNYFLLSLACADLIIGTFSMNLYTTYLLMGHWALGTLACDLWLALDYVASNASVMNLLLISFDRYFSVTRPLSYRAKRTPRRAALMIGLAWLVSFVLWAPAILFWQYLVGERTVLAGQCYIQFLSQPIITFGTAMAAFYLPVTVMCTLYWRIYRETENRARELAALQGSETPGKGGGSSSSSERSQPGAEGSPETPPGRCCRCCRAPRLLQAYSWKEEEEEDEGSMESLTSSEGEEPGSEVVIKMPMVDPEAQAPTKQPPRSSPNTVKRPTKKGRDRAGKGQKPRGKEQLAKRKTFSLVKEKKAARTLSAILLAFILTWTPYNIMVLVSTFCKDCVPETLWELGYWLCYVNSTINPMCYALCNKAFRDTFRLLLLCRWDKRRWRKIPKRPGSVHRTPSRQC

Q: With OC[C@H]1O[C@@H]2O[C@H]3[C@H](O)[C@@H](O)[C@@H](O[C@H]4[C@H](O)[C@@H](O)[C@@H](O[C@H]5[C@H](O)[C@@H](O)[C@@H](O[C@H]6[C@H](O)[C@@H](O)[C@@H](O[C@H]7[C@H](O)[C@@H](O)[C@@H](O[C@H]8[C@H](O)[C@@H](O)[C@@H](O[C@H]9[C@H](O)[C@@H](O)[C@@H](O[C@H]1[C@H](O)[C@H]2O)O[C@@H]9CO)O[C@@H]8CO)O[C@@H]7CO)O[C@@H]6CO)O[C@@H]5CO)O[C@@H]4CO)O[C@@H]3CO as the compound, how does the Potency read?
A: Its Potency is “inactive”.

Q: Which Potency does the source give for CCCCCCCCCCCCOC(C)=O here?
A: The Potency was “inactive”.

Q: S=C(S)NCCNC(=S)S was tested. Which Potency did it give?
A: The Potency was “inactive”.

Q: How did the Potency turn out when C=Cc1ccc(C(C)(C)C)cc1 was run?
A: Its Potency is “inactive”.

Q: CCN[C@H]1C[C@H](C)S(=O)(=O)c2sc(S(N)(=O)=O)cc21 was tested. Which Potency did it give?
A: The Potency was “inactive”.

Q: O=c1c2ccccc2oc2ccccc12 was tested. Which Potency did it give?
A: The Potency was “inactive”.

Q: Nc1ncn([C@H]2C[C@H](O)[C@@H](CO)O2)c(=O)n1 was tested. Which Potency did it give?
A: The Potency was “inactive”.

Q: For CC(=O)Nc1ccc(S(=O)(=O)Cl)cc1, which Potency is on record?
A: Its Potency is “inactive”.

Q: How did the Potency turn out when CC(C)(C)C(=O)CCc1ccc(Cl)cc1 was run?
A: The Potency was “inactive”.

Q: For CC(=O)NNC(C)=O, which Potency is on record?
A: Its Potency is “inactive”.

Q: With O=[N+]([O-])c1ccc(Cl)cc1Cl as the compound, how does the Potency read?
A: Its Potency is “inactive”.

Q: For OCC1CC=CCC1 (stereo not given), which Potency is on record?
A: The Potency was “inactive”.

Q: C=CCN(CC=C)CC=C was tested. Which Potency did it give?
A: The Potency was “inactive”.

Q: With O=C(Cl)c1c(Cl)cccc1Cl as the compound, how does the Potency read?
A: The Potency was “inactive”.

Q: For NCCCN(CCO)CCO, which Potency is on record?
A: Its Potency is “inactive”.

Q: How did the Potency turn out when CC1=C(C(=O)O)N2C(=O)[C@@H](NC(=O)[C@H](N)C3=CCC=CC3)[C@H]2SC1 was run?
A: The Potency was “inactive”.

Q: How did the Potency turn out when C#CC(O)C(CC)CCCC (stereo not given) was run?
A: The Potency was “inactive”.

Q: C=C1CCC2CC1C2(C)C (stereo not given) was tested. Which Potency did it give?
A: Its Potency is “inactive”.

Q: How did the Potency turn out when CC(C)CCOCc1ccccc1 was run?
A: Its Potency is “inactive”.

Q: How did the Potency turn out when CC1(C)C(=O)N(Cl)C(=O)N1Br was run?
A: The Potency was “inactive”.

Q: Which Potency does the source give for CCOc1ccc(OCC)c(Cl)c1 here?
A: Its Potency is “inactive”.

Q: c1ccc(-c2nc[nH]c2-c2ccccc2)cc1 was tested. Which Potency did it give?
A: The Potency was “inactive”.

Q: Which Potency does the source give for CCOc1ccc2nc(S(N)(=O)=O)sc2c1 here?
A: The Potency was “inactive”.

Q: O=C1CC[C@@H](C(=O)O)N1 was tested. Which Potency did it give?
A: The Potency was “inactive”.

Q: CCCCC(CC)C(=O)OCCOCCOCCOCCOC(=O)C(CC)CCCC (stereo not given) was tested. Which Potency did it give?
A: Its Potency is “inactive”.

Q: With O=C(O)CNC(=O)CNC(=O)CNC(=O)CSC(=O)c1ccccc1 as the compound, how does the Potency read?
A: Its Potency is “inactive”.

Q: Which Potency does the source give for CC(O)CC(C)O (stereo not given) here?
A: Its Potency is “inactive”.

Q: Clc1sc(Cl)c(Cl)c1Cl was tested. Which Potency did it give?
A: Its Potency is “inactive”.

Q: For C/C=C(\C)C(C)=O, which Potency is on record?
A: Its Potency is “inactive”.

Q: How did the Potency turn out when CC1=NN(c2cccc(S(=O)(=O)O)c2)C(=O)C1 was run?
A: The Potency was “inactive”.

Q: C=CCOC(=O)c1ccc(C(=O)OCC=C)c(C(=O)OCC=C)c1 was tested. Which Potency did it give?
A: The Potency was “inactive”.

Q: Which Potency does the source give for Cc1ccc(N)cc1S(=O)(=O)O here?
A: Its Potency is “inactive”.

Q: For CC(C)(CO)[N+](=O)[O-], which Potency is on record?
A: The Potency was “inactive”.

Q: Which Potency does the source give for C[Si](C)(C)O[Si](O)(O)O here?
A: The Potency was “inactive”.

Q: CC(Cc1ccccc1)(NC(=O)CN)c1ccccc1 (stereo not given) was tested. Which Potency did it give?
A: The Potency was “inactive”.

Q: Which Potency does the source give for N[C@@H](CCC(=O)O)C(=O)O here?
A: The Potency was “inactive”.

Q: Which Potency does the source give for C=C(C)C1CC=C(C)C(=O)C1 (stereo not given) here?
A: Its Potency is “inactive”.

Q: CC(CO)(CO)[N+](=O)[O-] was tested. Which Potency did it give?
A: The Potency was “inactive”.

Q: How did the Potency turn out when NNC(=O)CP(=O)(c1ccccc1)c1ccccc1 was run?
A: The Potency was “inactive”.

Q: For C=CCCC(=O)O, which Potency is on record?
A: The Potency was “inactive”.
